Results: the supplement of paper PMC3334620
Over roughly 33,000 sequences, “E-score (-0.5 to 0.5)” has its median near -0.0034; the highest 2% begin near 0.25. Many of the other results were omitted from the sample, so the highest values are more common in it than they were.

target: T1, Yap3 (UniProt P38749); experiment: PBM E-score (8-mer binding enrichment) (E-score (-0.5 to 0.5)); higher = stronger / more preferred TF binding; details: protein concentration: 100 nM; construct: GST-full length
T1 sequence: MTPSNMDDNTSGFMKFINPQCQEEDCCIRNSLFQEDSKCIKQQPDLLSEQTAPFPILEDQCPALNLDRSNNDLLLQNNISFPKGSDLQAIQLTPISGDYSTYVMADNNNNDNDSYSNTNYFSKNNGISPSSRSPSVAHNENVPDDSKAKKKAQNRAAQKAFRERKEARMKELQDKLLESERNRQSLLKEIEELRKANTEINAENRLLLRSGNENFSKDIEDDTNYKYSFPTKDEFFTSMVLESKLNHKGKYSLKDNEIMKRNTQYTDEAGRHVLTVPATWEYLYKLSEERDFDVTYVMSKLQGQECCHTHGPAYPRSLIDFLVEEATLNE
Procedure, shortened: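 Yeast transcription factors carrying a GST tag, as full-length proteins or DNA-binding domains, were produced by PURExpress in vitro transcription/translation. About 100-200 nM protein was applied to universal all-10-mer Agilent arrays, double-stranded by primer extension on fresh or once-stripped slides. Bound protein was detected with fluorescent anti-GST, and scans were normalised with masliner. The Universal PBM Analysis Suite gave each ungapped eight-base word, pooled with its reverse complement, an E-score, a modified Wilcoxon-Mann-Whitney statistic.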

| Sequence | PBM E-score |
| --- | --- |
| CTCTATTA | 0.0839 |
| GCAGCAAA | -0.0366 |
| ATTTTACG | 0.309 |
| AGTCGACG | 0.23 |
| AAATTAGG | 0.196 |
| CATATTAA | 0.299 |
| GATTACTA | 0.225 |
| ATGTAATA | 0.371 |
| AGTATAAC | -0.0565 |
| ATGGTTCC | 0.0898 |
| ATGGTATA | 0.262 |
| CTAAGTAC | 0.016 |
| AACTAAAA | 0.148 |
| ATGAAAAA | 0.278 |
| CACATTGC | 0.0928 |
| GTACATAA | 0.135 |
| AGAATCGA | 0.0567 |
| CGCTGTCA | -0.151 |
| CTAAGTCA | 0.024 |
| GCTATATA | 0.101 |
| GTATGATA | 0.282 |
| GCTCCTCC | -0.294 |
| AGCTGAAA | -0.101 |

| Sequence | PBM E-score |
| --- | --- |
| CTGTACGA | 0.0353 |
| AACTAACA | 0.211 |
| AATCTCAA | 0.134 |
| CTATCAAA | 0.155 |
| ATAATAGG | 0.157 |
| CGGATAGC | 0.052 |
| AGAAGGCA | -0.115 |
| CTATATAA | 0.121 |
| GAAAAACC | 0.136 |
| CAATCAAC | 0.217 |
| GATATTAA | 0.212 |
| CAGCGAAG | -0.16 |
| ACGGAGGG | -0.139 |
| GCAAAGAA | 0.0916 |
| AACTTATT | 0.21 |
| GGTATAAA | 0.239 |
| ATAAAATC | 0.207 |
| ATACATAC | 0.0937 |
| CTAATTTA | 0.19 |
| AGCTGTAA | 0.0402 |
| ACTAGCGC | 0.0683 |
| ATAGAGGA | -0.186 |
| CTAATATA | 0.235 |

| Sequence | PBM E-score |
| --- | --- |
| ACCCTGCA | 0.122 |
| ATACCACC | 0.086 |
| CACAGCAA | 0.103 |
| TCATATAA | 0.203 |
| CATTAGCA | 0.0386 |
| ACGCAAGT | -0.0875 |
| GAAAAAAC | 0.255 |
| AAAACTAA | 0.298 |
| AATCAATG | 0.2 |
| CATTGTAA | 0.172 |
| AATTAGAT | 0.245 |
| TGACATAA | 0.3 |
| AAGGGGCA | -0.105 |
| AATAATCC | 0.109 |
| GCTCTGTA | -0.055 |
| ACCTGCTG | 0.0821 |
| TAATATTA | 0.347 |
| TCGAAGAA | -0.0713 |
| ACCGTCGG | -0.163 |
| ACCAGAGG | -0.119 |
| AGAAATTG | 0.266 |
| AAGCTTTG | 0.0373 |
| AAAATACT | 0.0626 |

| Sequence | PBM E-score |
| --- | --- |
| AGTCACGG | 0.00648 |
| GACTGAAA | 0.0541 |
| AGAACGCC | -0.109 |
| ACTACGTG | -0.166 |
| AATAGTTC | 0.156 |
| ATAATCAT | 0.344 |
| ATATTACG | 0.412 |
| TATATGGA | 0.108 |
| GGACCGGA | -0.112 |
| GAGTAATC | 0.103 |
| CACATAAC | -0.0392 |
| ACGTCCTA | 0.00661 |
| AACGAACG | -0.00775 |
| ACCTAATC | 0.245 |
| GATATAAA | 0.21 |
| CGGCAGAA | 0.124 |
| CAATATCA | 0.167 |
| AAGGAAAA | 0.156 |
| CGTGAGTA | -0.0244 |
| TAAACTAA | 0.282 |
| AAAGAACC | 0.0747 |
| AAAAAAAC | 0.151 |
| CTCAGTTA | -0.0635 |

| Sequence | PBM E-score |
| --- | --- |
| GTTGCATA | -0.0298 |
| AGAGAAAT | 0.142 |
| CCCTTTTC | -0.00476 |
| CGTTGTGA | -0.0712 |
| CAGACCTC | -0.181 |
| GTGGTAAA | -0.0974 |
| CGATAACA | 0.097 |
| CTGGTATA | -0.0636 |
| AGTTGTGG | 0.271 |
| CGCGATTA | 0.27 |
| GCGATTTA | 0.0749 |
| CTGTATAA | 0.13 |
| ATTTTACC | 0.297 |
| ATTTTTTG | 0.226 |
| CTGTAGTA | 0.281 |
| ACGTCAGC | 0.0264 |
| ATAAAAAT | 0.199 |
| ATTCAGAA | 0.0683 |
| ACTAAGAT | 0.255 |
| CCACATAC | 0.249 |
| ATAAATAC | 0.325 |
| GGAAATTA | 0.332 |
| ACTACTAA | 0.0558 |

| Sequence | PBM E-score |
| --- | --- |
| ATATTATG | 0.399 |
| GTAGACCA | -0.0918 |
| GATTACCA | 0.153 |
| ACGCGCAC | -0.015 |
| TGACTGCA | -0.167 |
| GGTTCTAA | 0.218 |
| TATTTCGA | 0.293 |
| AACGGATG | -0.101 |
| GCATTGTA | -0.0355 |
| ACCAGGTC | -0.0571 |
| ATTAATTA | 0.241 |
| CTATGATC | -0.0167 |
| ATGAAAAT | 0.209 |
| ACGTCTCT | -0.138 |
| ATGACTAA | 0.431 |
| CAAACTAA | 0.25 |
| AACCTAAA | 0.142 |
| GGAATTAC | 0.235 |
| GTACTTCA | 0.287 |
| ATTTTACA | 0.145 |
| GTATGAAC | 0.0322 |
| CGAGTTGA | 0.0975 |
| ATTAATCA | 0.287 |

| Sequence | PBM E-score |
| --- | --- |
| ACTCTAGA | 0.0228 |
| AATTAGAA | 0.0871 |
| CAATCGGC | -0.0271 |
| ATTACTCC | 0.143 |
| ACCCAAAC | 0.0961 |
| AAGTAAAT | 0.26 |
| CATCCTTA | -0.00117 |
| CGTATAAA | 0.156 |
| ACTTAGTG | -0.0604 |
| AATGATAG | 0.172 |
| CACGCCAA | -0.0782 |
| GTTTGTAA | 0.0859 |
| ATGGTATG | 0.00998 |
| CGATTAGC | -0.102 |
| AAGCTAAC | 0.0596 |
| GTAATTTA | 0.238 |
| ATTGAAAA | 0.266 |
| GTGCTTTA | 0.121 |
| CTACTACA | 0.225 |
| GCGGCCTA | -0.0845 |
| CTCTAAAC | 0.167 |
| GAAATGCC | 0.0869 |
| CGCTCACC | -0.0419 |

| Sequence | PBM E-score |
| --- | --- |
| ATTCAATC | 0.0991 |
| ATGTAACG | 0.164 |
| CCAGGTTC | -0.317 |
| AATCGAAG | 0.256 |
| CGCCAACC | -0.193 |
| AAACTAAT | 0.272 |
| CCTGAACG | -0.154 |
| TACTAATA | 0.267 |
| CTTACAAA | 0.19 |
| ACACTTGC | 0.0282 |
| ATATTTAC | 0.208 |
| CATAATGG | -0.033 |
| TGAAAGAA | 0.297 |
| GTACGAAA | 0.173 |
| CGTAAATC | -0.00431 |
| ACCATTAA | 0.26 |
| CAATATAC | 0.112 |
| GCTTCCCC | -0.346 |
| TACTAAGA | 0.242 |
| AGTATTAA | 0.186 |
| GCAACCCA | -0.11 |
| CTGTATTC | 0.128 |
| AGATTATG | 0.129 |

| Sequence | PBM E-score |
| --- | --- |
| CGTGGTCA | -0.112 |
| CGGATGAA | 0.265 |
| GACAAATA | 0.299 |
| GATTATGC | 0.0614 |
| ATCCATAA | 0.258 |
| GTACAGAA | -0.00324 |
| CATTATTC | 0.185 |
| CATTCACG | -0.0375 |
| ATAAAAGG | -0.011 |
| AGAACTGC | -0.131 |
| AAAATTAG | 0.227 |
| GTATAGTA | 0.143 |
| TACATACA | 0.209 |
| AATTATCT | 0.237 |
| CATTGAAC | 0.07 |
| CGTGCGAG | -0.0121 |
| GTATATCA | 0.0881 |
| CGTCGCAG | -0.0218 |
| CTCGACGC | 0.0226 |
| ACATTTTC | 0.125 |
| AACTTTAA | 0.234 |
| GATTGGAC | 0.0901 |
| CCTGGATA | -0.231 |
